In PubChem BioAssay (NCATS):
Records with an inconclusive call do not appear. Entries that show only a call come without a potency. Activity calls are given as the source filed them. Calls come from the whole dose curve; as a rule, active = well fitted inhibition curve with a large enough effect; inconclusive = small, poorly fitted or top-dose-only effect; inactive = flat fitted curve, though single readings scatter.

Each compound was assayed against Calcium and integrin-binding protein 1 (Homo sapiens) (UniProt Q99828) (assay: Primary qHTS for Identification of Calcium Integrin Binding Protein 1 (CIB1) Competitor (AID 1508620;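 note: GST tagged CIB1 binding a fluorescein labelled alphaIIb integrin peptide tracer; top concentration of the series differs between compounds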)). Conditions: CIB1-GST / FITC-alphaIIb peptide fluorescence polarization; series mostly up to 57.7 µM.
Calcium and integrin-binding protein 1 (Homo sapiens), sequence (Q99828 whole entry, looked up): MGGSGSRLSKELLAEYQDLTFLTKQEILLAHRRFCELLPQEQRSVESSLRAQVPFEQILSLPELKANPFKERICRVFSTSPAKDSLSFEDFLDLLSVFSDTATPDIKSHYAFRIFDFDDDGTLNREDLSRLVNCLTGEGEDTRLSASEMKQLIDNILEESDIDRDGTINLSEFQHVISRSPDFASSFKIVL
Outline: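 Fluorescence polarization competition: CIB1-GST (1 uM final) preincubated with compound 15 min at room temperature, then FITC-labeled alphaIIb peptide (100 nM final) added for another 15 min. Polarization read at Ex 480/Em 540.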
For Clc1ccc(COC(Cn2ccnc2)c2ccc(Cl)cc2Cl)c(Cl)c1 (stereo not given), the Potency was “inactive”. COc1ccc2nc3cc(Cl)ccc3c(Nc3cc(CN4CCCC4)c(O)c(CN4CCCC4)c3)c2n1 was tested, and the Potency was “inactive”. With C#CCN(C)CC1=Cc2ccccc2Oc2ccccc21 the Potency was “inactive”. Cn1c(=O)c(Oc2ccc(F)cc2F)cc2cnc(NC3CCOCC3)nc21 was tested, and the Potency was “inactive”. With CN(C)CCOc1ccc(-c2nc(-c3ccc4c(c3)CCC4=NO)c(-c3ccncc3)[nH]2)cc1 the Potency was “inactive”. In the case of CC(C)(C)c1nc(-c2cccc(NS(=O)(=O)c3c(F)cccc3F)c2F)c(-c2ccnc(N)n2)s1, the Potency was “inactive”. In the case of CC1(C)CC(=O)c2c(C(F)(F)F)nn(-c3ccc(C(N)=O)c(NC4CCC(O)CC4)c3)c2C1 (stereo not given), the Potency was “inactive”. For CN1CCc2c(n(Cc3ccc(C(=O)NO)cc3)c3ccccc23)C1, the Potency was “inactive”. In the case of NCC1CCC(C(=O)O)CC1 (stereo not given), the Potency was “inactive”. Cc1ccccc1C(C(=O)NC1CCCCC1)N(C(=O)CNc1ccc(C#N)cc1)c1cccc(F)c1 (stereo not given) was tested, and the Potency was “inactive”. In the case of CC(C)[C@H](O)C(=O)N[C@@H](C)C(=O)N[C@@H]1C(=O)N(C)CCc2ccccc21, the Potency was “inactive”. With Cc1ccc(NC(=O)Nc2cc(C(F)(F)F)ccc2F)cc1Nc1ccc2c(c1)NC(=O)C2=Cc1ccc[nH]1 the Potency was “inactive”. In the case of C[C@@H](NC(=O)c1ncnc(N)c1Cl)c1ncc(C(=O)Nc2cc(C(F)(F)F)c(Cl)cn2)s1, the Potency was “inactive”. For CC(O)=C(C#N)C(=O)Nc1ccc(C(F)(F)F)cc1, the Potency was “inactive”. In the case of C[C@]12C=CC(=O)C=C1CC[C@@H]1[C@@H]2[C@@H](O)C[C@@]2(C)[C@@H]1CC[C@]2(O)C(=O)CO, the Potency was “inactive”. With C[C@@H]1[C@H](O)[C@@H](C)C=CC=CC=CC=CC=CC=CC=C[C@H](O[C@@H]2O[C@H](C)[C@H](O)[C@H](N)[C@@H]2O)C[C@@H]2O[C@](O)(C[C@@H](O)C[C@@H](O)[C@H](O)CC[C@@H](O)C[C@@H](O)CC(=O)O[C@H]1C)C[C@H](O)[C@@H]2C(=O)O the Potency was “inactive”. In the case of CN[C@@H]1[C@@H](O)[C@@H](O[C@@H]2[C@@H](O)[C@H](O[C@H]3O[C@H](CN)[C@@H](O)[C@H](O)[C@@H]3O)[C@@H](N)C[C@@H]2NC(=O)[C@@H](O)CN)OC[C@]1(C)O, the Potency was “inactive”. O=C(Nc1ncc(SCCN2CCCC2)s1)[C@]1(c2ccc(S(=O)(=O)C3CC3)cc2)C[C@@H]1C1CCCCC1 was tested, and the Potency was “inactive”. For OCCn1cc(-c2ccc3c(c2)CCC3=NO)c(-c2ccncc2)n1, the Potency was “inactive”. For CN(C)S(=O)(=O)c1ccc2c(c1)C(=Cc1cc3c([nH]1)CCCC3)C(=O)N2, the Potency was “inactive”. With Oc1cc(O)cc(C=Cc2ccc(O)c(O)c2)c1 the Potency was “inactive”. With O=C(O)c1ccc(O)c2ncc(N3CCOCC3)cc12 the Potency was “inactive”. For CCOc1ccccc1N=Nc1c(C)[nH]n(-c2nc(-c3ccccc3)cs2)c1=O, the Potency was “inactive”. In the case of O=c1[nH]c(=O)n([C@H]2C[C@@H](O)[C@@H](CO)O2)cc1I, the Potency was “inactive”. C=CC(=O)Nc1cccc(Sc2nc(Nc3ccc(N4CCN(C)CC4)cc3)ncc2Cl)c1 was tested, and the Potency was “inactive”.
